Data reported in PubChem BioAssay.
Active and inactive are the calls of the source. No rule for the calls is given here.

Target: L-lactate dehydrogenase (Plasmodium falciparum (isolate CDC / Honduras)) (UniProt Q27743)
Test: PfLDH activity inhibition – cell lysate, 3D7 strain, counter-screen for P. falciparum growth inhibition project (AID 2304);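 also: 0% = vehicle and 100% = reference inhibitor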
Details: P. falciparum 3D7 crude extract, LDH APAD/NBT absorbance; at 2 µM; active compounds read high

L-lactate dehydrogenase (Plasmodium falciparum (isolate CDC / Honduras)), sequence (Q27743 whole entry, looked up): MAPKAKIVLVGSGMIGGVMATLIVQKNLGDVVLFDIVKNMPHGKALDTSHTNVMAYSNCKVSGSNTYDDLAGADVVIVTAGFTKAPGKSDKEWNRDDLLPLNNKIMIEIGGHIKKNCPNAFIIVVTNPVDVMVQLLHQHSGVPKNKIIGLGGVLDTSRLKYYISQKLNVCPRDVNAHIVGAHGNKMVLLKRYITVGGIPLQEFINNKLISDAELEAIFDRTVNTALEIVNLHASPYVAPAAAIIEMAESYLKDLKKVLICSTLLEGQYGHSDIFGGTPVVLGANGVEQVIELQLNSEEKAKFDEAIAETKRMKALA

SMILES | inhibition
COc1ccc(C2C(C(=O)Nc3ccc(C)cc3Br)c3ccccc3C(=O)N2C)cc1 (stereo not drawn) | 6% (inactive)
COc1ccc(CCN(C)CCCCc2ccc(NC(=O)c3cccc4c(=O)c5cc(F)ccc5sc34)cc2)cc1OC | 0% (inactive)
CS(=O)(=O)Nc1ccc(-c2ccc3ccnc(N)c3c2)cc1 | -3% (inactive)
Cc1c(NC(=O)COc2ccc(Cl)cc2C(=O)c2cc(F)cc(C(F)(F)F)c2)ccc2ncsc12 | -2% (inactive)
COc1c(Br)cc(Br)cc1-c1ccc(CN2CC3CCC2CC3)[nH]1 | -3% (inactive)
O=C(/C=C/c1ccc(Cl)c(Cl)c1)NCCCCCCN1CCCN(C(=O)Nc2cccc(Cl)c2)CC1 | 0% (inactive)
Cc1cc2ccc(/C=C/C(=O)NC3CCC(CCN4CCc5ccc(C#N)cc5CC4)CC3)cc2[nH]1 (stereo not drawn) | -1% (inactive)
CC(C)(C)c1ccc(C(=O)NC2CCC(CCN3CCc4ccc(S(C)(=O)=O)cc4CC3)CC2)cc1C(F)(F)F (stereo not drawn) | -8% (inactive)
CCN(CC)CCN(Cc1ccc(-c2ccc(C(F)(F)F)cc2)cc1)C(=O)Cn1c(CCc2c(F)cc(F)cc2F)nc(=O)c2ccccc21 | 3% (inactive)
CC(C)(C)c1ccc(CN2CCC(NC(=O)c3ccc(-c4ccccc4F)s3)CC2)cc1 | 0% (inactive)
C1=CN(Cc2ccccc2)C=CC1=C1C=Nc2ccccc21 | -3% (inactive)
CCOc1ccc(C(=O)Nc2ccc(-c3nc4ccccc4[nH]3)cc2)cc1[N+](=O)[O-] | 4% (inactive)
CCCC(C)Nc1nc(C)cc(N[C@@H](Cc2ccccc2)C(=O)Nc2ccc(OC)cc2)n1 (stereo partly drawn) | -1% (inactive)
